Screening data from PubChem.
Mtb bLac sens – beta-lactam sensitization of Mtb H37Rv; M. tuberculosis H37Rv growth with meropenem, percent inhibition; inhibition, % at 25 µM; 330,000 compounds, 0.27% hits; AID 434955;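 note: growth measured after seven days incubation then overnight dye step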
Mtb UGM inh – blocks M. tuberculosis UGM enzyme | P9WIQ1 | purified UGM, fluorescence polarization probe displacement | inhibition, % at 10 µM | 320,000 compounds, 0.06% hits; in the data active = inhibition above about 10%, passing the limit was not always enough
TcdB inh – blocks C. difficile toxin B glycohydrolase activity. P18177. TcdB glycohydrolase enzymatic assay, plate reader. inhibition, % at 9.99 µM. 350,000 compounds, 0.24% hits; in the data active = inhibition above about 10%
RecA splice inh – blocks M. tuberculosis RecA intein splicing; P9WHJ3; cell-free RecA intein splicing, fluorescence; 290,000 compounds, 0.75% hits; inhibition, % (no concentration beside the values); AID 2221; in the data active = inhibition above about 30%
Rv3671c inh – Rv3671c (M. tuberculosis) protease inhibition. inhibition, % at 5.96 µM. P9WHR9. 320,000 compounds, 0.048% hits; in the data active = inhibition above about 38%;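 note: extracellular domain of Rv3671c used as enzyme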
MazF activator – increases E. coli MazEF RNase cleavage of RNA | P0AE70 | activation, % at 20 µM | FAM/BHQ RNA-DNA oligo cleavage fluorescence, 5 h | 350,000 compounds, 0.32% hits; in the data active = activation above about 50%
Target sequence (P0AE70 whole entry, looked up): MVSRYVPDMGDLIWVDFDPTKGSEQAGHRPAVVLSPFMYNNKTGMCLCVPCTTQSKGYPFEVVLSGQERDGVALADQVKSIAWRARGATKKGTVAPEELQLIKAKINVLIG
GFP chromo cs – counter-screen: blocks GFP chromophore formation; shares compounds with RecA splice inh; cell-free GFP chromophore formation, fluorescence; EC50, µM; 2,100 compounds, 83% hits
Large screens that a line does not name were inactive (follow-up assays come after a bar, where shown). The list is not random: actives were taken first. Their share in the collection is about 0.97%. Unless noted, the rule behind the calls is not given here.

COc1ccc(/C=C2/C(=O)N(c3ccccc3)N=C2C)cc1Br	RecA splice inh 45.1 | GFP chromo cs 8.04
CCC(=O)Nc1ccc2c(c1)OC[C@H](C)N(C(=O)CC1CC1)C[C@@H](C)[C@H](OC)CN(C)C2=O	none (no result: Mtb bLac sens, Mtb UGM inh, RecA splice inh, Rv3671c inh, MazF activator)
C/C(CC(=O)Nc1cc(C)ccn1)=N\NC(=O)c1cccc(C)c1	RecA splice inh 70 | GFP chromo cs 18
COc1cc(/C=C/C(=O)OCC(=O)Nc2ccccc2Sc2ccc(Cl)cc2)ccc1O	RecA splice inh 35.5 | GFP chromo cs inactive
CCOC(=O)C1=C(c2ccccc2)NC(N)=NC1c1ccc(OCc2ccc(C(=O)OC)cc2)cc1 (configuration not stated)	RecA splice inh 46.1 | GFP chromo cs 26.3
C[C@H]1CN([C@@H](C)CO)C(=O)CCCn2cc(nn2)CO[C@@H]1CN(C)C	none (no result: Mtb bLac sens, Mtb UGM inh, RecA splice inh, Rv3671c inh, MazF activator)
CN1C=CC=C/C1=C1/N=C(c2ccccc2)OC1=O	none
COc1ccc(S(=O)(=O)N[C@@H]2CC[C@@H](CCn3cc(-c4cccc(F)c4)nn3)O[C@@H]2CO)cc1	none (no result: Mtb bLac sens, Mtb UGM inh, RecA splice inh, Rv3671c inh, MazF activator)
COc1cc(/C=C2/C(=O)N(c3ccccc3)N=C2C)ccc1OS(=O)(=O)c1ccccc1	RecA splice inh 69.7 (no result: TcdB inh, MazF activator) | GFP chromo cs 1.85
CN1/C(=C\C=O)C(C)(C)c2ccccc21	none
COc1ccc(NC(=O)N(C)C[C@H]2Oc3ncc(C#CC(C)C)cc3C(=O)N([C@H](C)CO)C[C@H]2C)cc1	none (no result: Mtb bLac sens, Mtb UGM inh, RecA splice inh, Rv3671c inh, MazF activator)
Cc1ccc(Sc2c([N+](=O)[O-])ncn2C)cc1	RecA splice inh 53 (no result: TcdB inh) | GFP chromo cs inactive
CC(=O)Nc1ccc(OC(=O)c2ccco2)cc1	RecA splice inh 33 (no result: TcdB inh) | GFP chromo cs inactive
COC(=O)C1CN(C#N)N(c2ccc(Cl)cc2)C12c1ccccc1-c1ccccc12 (configuration not stated)	RecA splice inh 43.9 | GFP chromo cs 9.77
O=C(O)c1cccc(NC2=C(Cl)C(=O)c3ccccc3C2=O)c1	none (no result: Mtb bLac sens, Mtb UGM inh, RecA splice inh, Rv3671c inh)
O=C(O)c1ccc(O)c(O)c1	none (no result: RecA splice inh)
CCc1ccc2c(c1)C(NC(C)=O)C(=O)N2CCN1CCOCC1 (configuration not stated)	RecA splice inh 49 | GFP chromo cs inactive
C[C@H](CO)N1C[C@H](C)[C@@H](CN(C)C(=O)NC2CCCCC2)Oc2c(NS(C)(=O)=O)cccc2C1=O	none (no result: Mtb bLac sens, Mtb UGM inh, RecA splice inh, Rv3671c inh, MazF activator)
COc1ccc(NC(=O)N(C)C[C@@H]2Oc3cc(C#CCC(C)C)ccc3S(=O)(=O)N([C@@H](C)CO)C[C@@H]2C)cc1	none (no result: Mtb bLac sens, Mtb UGM inh, RecA splice inh, Rv3671c inh, MazF activator)
CO[C@@H]1CN(C)C(=O)c2cc(NC(C)=O)ccc2OC[C@@H](C)N(CCC(F)(F)F)C[C@@H]1C	none (no result: Mtb bLac sens, Mtb UGM inh, RecA splice inh, Rv3671c inh, MazF activator)
CCN(CC)CCOc1ccc(/C(=C(\Cl)c2ccccc2)c2ccccc2)cc1	RecA splice inh 35.5 | GFP chromo cs 17.8
Oc1ccc(N=Cc2ccc(OCc3ccccc3)cc2)cc1	RecA splice inh 46 | GFP chromo cs inactive
CCOC(=O)N1C(=O)[C@](c2ccc(Cl)cc2)(C(C)C)N1C(=O)OCC	RecA splice inh 34 | GFP chromo cs 3.5
CC1=NNC(=O)C1C(c1ccccc1)C1C(=O)NN=C1C (configuration not stated)	RecA splice inh 98 (no result: TcdB inh, MazF activator) | GFP chromo cs 0.41
Cc1noc(C)c1S(=O)(=O)Nc1ccc2c(c1)CC(=O)N([C@@H](C)CO)C[C@@H](C)[C@H](CN(C)S(=O)(=O)c1ccc(Cl)cc1)O2	none (no result: Mtb bLac sens, Mtb UGM inh, RecA splice inh, Rv3671c inh, MazF activator)
COC(=O)c1c(N(S(C)(=O)=O)S(C)(=O)=O)sc2c1CCN(c1ncc(C(F)(F)F)cc1Cl)C2	none (no result: TcdB inh)
CC(C)NC(=O)Nc1cccc2c1O[C@@H](CN(C)S(C)(=O)=O)[C@@H](C)CN([C@H](C)CO)C2=O	none (no result: Mtb bLac sens, Mtb UGM inh, RecA splice inh, Rv3671c inh, MazF activator)
COc1ccc(OC)c(NC(=O)c2nc(S(=O)(=O)Cc3ccccc3)ncc2Cl)c1	none
CN(C)CCCNC(=O)C[C@H]1CC[C@@H]2[C@H](COC[C@@H](O)CN2CC2CCCC2)O1	none (no result: Mtb bLac sens, Mtb UGM inh, RecA splice inh, Rv3671c inh, MazF activator)
CC(C)CC(=O)/C(=C/c1ccc(N(C)C)cc1)n1cncn1	none
O=C(c1ccc(N2CCN(CCO)CC2)nc1)N1CCOCC1	RecA splice inh 37.4 | GFP chromo cs inactive
